# Assay results: PubChem BioAssay
# Values joined by “and” are separate entries in the source; they are usually repeats but may differ in a detail not shown here. Equal entries are not always repeated. Active and inactive are the calls of the source. Unless noted, no stated cut-off is given here; in the data, active means inhibition above about 80%; inactive means the rest.
# How the values were obtained:
# [1] = LFS_MB_1R medulloblastoma cell growth inhibition, synergistic combos for chromothripsis tumors, cisplatin or BGB combos (AID 1671452); conditions: LFS_MB_1R medulloblastoma cells, stronger effect = higher value;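 further: cells exposed for 96 hours before readout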
# [2] = CRL2098 osteosarcoma cell growth inhibition, synergistic combos for chromothripsis tumors, BGB or cisplatin IC20 combos (AID 1671454); conditions: CRL2098 osteosarcoma cells, drug combinations, stronger effect = higher value;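 further: cells exposed for 96 h before readout; 0% = vehicle DMSO and 100% = killing by high DMSO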
# [3] = HD-MB03 medulloblastoma cell growth inhibition, synergistic combos for chromothripsis tumors, BGB or cisplatin IC20 combos (AID 1671455; in the data active means inhibition above about 83%;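 further: 0% = vehicle DMSO and 100% = high DMSO as cytotoxic control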); conditions: HD-MB03 medulloblastoma cells, stronger effect = higher value
# [4] = UWB1.289 ovarian carcinoma cell growth inhibition, synergistic combos for chromothripsis tumors, BGB or cisplatin combos (AID 1671456); conditions: UWB1.289 ovarian carcinoma cells, stronger effect = higher value;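 further: cells exposed to compound for four days; 0% = vehicle DMSO and 100% = killing by high DMSO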
# [5] = LFS_MB_2R medulloblastoma cell growth inhibition, synergistic combos for chromothripsis tumors, cisplatin combos (AID 1671457); conditions: LFS_MB_2R medulloblastoma cells, stronger effect = higher value;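 further: cells exposed to compound for four days before readout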
# [6] = UWB1.289_BRCA1 ovarian cancer growth, cell-based, BGB or cisplatin combinations (AID 1671459); conditions: UWB1.289 BRCA1 ovarian carcinoma, drug combinations, stronger effect = higher value
# [7] = human astrocyte viability loss, single and combined drugs, cytotoxicity control for chromothriptic childhood tumor combination screen, cell-based, BGB or cisplatin IC20 combos (AID 1671460); conditions: Human astrocytes, drug combinations, stronger effect = higher value;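 further: cells exposed to compounds for 96 hours before viability readout; 0% = vehicle and 100% = killing control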
# [8] = growth inhibition of CRL1545 osteosarcoma cells, cell-based, cisplatin and BGB IC20 combos (AID 1671464); conditions: stronger effect = higher value;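 further: cells exposed to compound for 96 hours before readout; 0% = vehicle DMSO and 100% = high DMSO killing control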
# [9] = target: Mitogen-activated protein kinase 7 (Homo sapiens) (UniProt Q13164); experiment: ERK5 transactivation activators in reporter cells, primary screen, cell-based, HTS (AID 1508626;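 active means luciferase signal above three times the same-plate solvent-only control wells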;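 further: luciferase driven by Gal4-ERK5 fusion binding five Gal4 sites before minimal TATA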); conditions: HeLa Gal4-ERK5 transactivation, 18 h, at 5 µM, stronger effect = higher value
# Sequence of Mitogen-activated protein kinase 7 (Homo sapiens) (Q13164 whole entry, looked up, the tested form may be a part): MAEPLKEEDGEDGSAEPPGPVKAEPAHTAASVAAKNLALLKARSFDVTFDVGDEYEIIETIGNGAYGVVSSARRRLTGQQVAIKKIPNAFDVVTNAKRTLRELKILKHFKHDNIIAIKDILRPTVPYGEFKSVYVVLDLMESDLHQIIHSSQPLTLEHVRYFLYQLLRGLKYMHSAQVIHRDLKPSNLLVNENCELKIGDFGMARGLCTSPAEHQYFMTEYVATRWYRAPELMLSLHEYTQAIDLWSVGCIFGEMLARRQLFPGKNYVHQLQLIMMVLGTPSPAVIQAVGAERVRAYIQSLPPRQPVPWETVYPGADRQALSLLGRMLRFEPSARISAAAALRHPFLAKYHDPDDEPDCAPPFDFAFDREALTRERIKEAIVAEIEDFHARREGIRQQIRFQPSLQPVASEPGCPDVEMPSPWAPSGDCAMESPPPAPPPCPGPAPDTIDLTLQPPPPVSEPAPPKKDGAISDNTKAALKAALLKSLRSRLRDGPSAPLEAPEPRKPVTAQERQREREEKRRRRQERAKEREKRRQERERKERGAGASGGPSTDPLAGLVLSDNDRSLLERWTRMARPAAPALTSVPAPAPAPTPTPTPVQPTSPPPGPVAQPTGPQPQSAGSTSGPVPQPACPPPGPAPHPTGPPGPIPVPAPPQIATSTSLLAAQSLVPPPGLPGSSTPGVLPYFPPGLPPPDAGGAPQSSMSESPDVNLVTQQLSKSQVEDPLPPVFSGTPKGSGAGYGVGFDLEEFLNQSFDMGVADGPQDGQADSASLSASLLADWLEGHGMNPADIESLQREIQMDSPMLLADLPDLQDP
# [10] = kinase inhibitors against Plasmodium liver-stage infection, cell-based, known kinase inhibitor set, luminescence, hepatoma host viability (AID 624392; call rule not given here;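 further: infected cells incubated roughly two days before readout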); conditions: Plasmodium liver stage in hepatoma cells, luciferase luminescence, concentration not given here; liver cell % of control: measured here: host liver cell viability; parasite % of control: stronger effect = lower value
# [11] = target: NAD(+) hydrolase SARM1 (Homo sapiens) (UniProt Q6SZW1); experiment: SARM1 TIR NADase inhibitors, cell lysate, NAD-Glo luminescence (AID 1508614;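 active means compound whose remaining NAD level is above about 45 nM, limit read from the data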); conditions: SAM-TIR HEK293T lysate NADase, at 1 µM, stronger effect = higher value
# Sequence of NAD(+) hydrolase SARM1 (Homo sapiens) (Q6SZW1 whole entry, looked up): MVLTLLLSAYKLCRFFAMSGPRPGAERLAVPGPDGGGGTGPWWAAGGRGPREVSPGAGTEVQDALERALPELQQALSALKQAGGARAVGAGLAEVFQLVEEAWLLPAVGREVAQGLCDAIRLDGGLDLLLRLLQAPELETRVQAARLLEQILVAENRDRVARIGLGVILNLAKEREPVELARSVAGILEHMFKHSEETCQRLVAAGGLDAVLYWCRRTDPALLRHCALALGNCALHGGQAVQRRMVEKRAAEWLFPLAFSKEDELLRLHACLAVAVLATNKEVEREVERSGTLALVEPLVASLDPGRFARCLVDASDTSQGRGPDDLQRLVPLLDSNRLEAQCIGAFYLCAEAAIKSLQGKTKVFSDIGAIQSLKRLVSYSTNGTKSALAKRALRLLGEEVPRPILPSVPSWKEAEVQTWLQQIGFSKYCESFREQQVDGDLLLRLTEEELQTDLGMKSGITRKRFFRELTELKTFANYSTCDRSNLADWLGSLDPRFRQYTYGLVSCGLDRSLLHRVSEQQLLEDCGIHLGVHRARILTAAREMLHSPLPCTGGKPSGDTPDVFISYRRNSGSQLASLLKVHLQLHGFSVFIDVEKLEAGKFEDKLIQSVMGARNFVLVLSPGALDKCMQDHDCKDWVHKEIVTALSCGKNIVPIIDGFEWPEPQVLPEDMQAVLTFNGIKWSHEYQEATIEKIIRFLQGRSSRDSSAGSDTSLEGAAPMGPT
# [12] = viability rescue of complex I mutant cybrids, primary screen, cell-based, galactose medium, ATP luminescence (AID 1645843;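 active means z-score of at least 1.8 in each of two replicates, scored against plate mean and spread of sample wells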;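 further: positive z means more ATP and so rescue of galactose-driven cybrid death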); conditions: complex I mutant cybrid cells, 72 h, stronger effect = higher value
# [13] = liver-stage malaria parasite growth inhibition, primary screen, cell-based, HepG2, luciferase luminescence, HepG2 viability (AID 624349; in the data active means parasite load remaining mostly below about 12%, no sharp cut-off; inactive means mostly above about 10%;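 further: 100% = mean of DMSO negative control wells on the same plate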); conditions: P. berghei liver stage in HepG2, luciferase luminescence, concentration not given here; parasite load remaining: stronger effect = lower value; viability: measured here: HepG2 viability without parasites
# [14] = test system: Hepatitis C virus NS3 helicase; experiment: HCV NS3 helicase inhibitors, primary screen, biochemical, fluorescence polarization, LOPAC1280 library (AID 687035; in the data active means inhibition above about 37%); conditions: Purified HCV NS3 helicase, Cy5-dT15 ssDNA binding fluorescence polarization; stronger effect = higher value; concentration not given here
# [15] = Cy5 fluorescence quenching or enhancement artefacts, artefact control for HCV NS3 helicase inhibitor project, biochemical, LOPAC1280 (AID 687037; call rule not given here); conditions: Cy5-DNA-NS3h complex fluorescence interference counterscreen
# [16] = phospholipid biosynthesis inhibitors in animal cells, primary screen, cell-based, LOPAC library, screen 4 (AID 1347384; call rule not given here); conditions: phospholipid biosynthesis inhibition screen, at 10 µM
# [17] = circadian clock period modulators, cell-based, LOPAC library, luminescence reporter (AID 2774; call rule not given here;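 further: values are relative to mean of DMSO wells on each plate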); conditions: circadian reporter cells, at 7 µM, actives lie on both sides
# [18] = hESC survival regulators, cell-based (AID 493140; call rule not given here;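 further: cells exposed to compounds for four days before counting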); conditions: human embryonic stem cell survival screen; stronger effect = higher value
# [19] = inhibitors of Cryptococcus chitosan production, flow cytometry, Cibacron Brilliant Red staining (AID 1347148; call rule not given here;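 further: compound exposure lasted three days at 37 degrees C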); conditions: Cryptococcus neoformans chitosan, stronger effect = lower value; at 10 µM unless noted
# [20] = measured here: combination with BGB IC40, at 0.05 µM
# [21] = measured here: combination with cisplatin, at 0.5 µM
# [22] = measured here: combination with cisplatin, at 5 µM
# [23] = measured here: combination with BGB at IC20, at 0.5 µM
# [24] = measured here: combination with cisplatin at IC20, at 0.5 µM
# [25] = measured here: combo with BGB at IC20, at 0.5 µM
# [26] = measured here: combo with cisplatin at IC20, at 0.5 µM
# [27] = measured here: inhibition with BGB combination, at 0.05 µM
# [28] = measured here: inhibition with cisplatin combination, at 0.05 µM
# [29] = BGB combination, concentration series, at 5 µM
# [30] = cisplatin combination, concentration series, at 5 µM
# [31] = measured here: combo with BGB IC20, at 0.5 µM
# [32] = measured here: combo with cisplatin IC20, at 0.5 µM
# [33] = measured here: with BGB IC20 combination, at 0.5 µM
# [34] = measured here: with cisplatin IC20 combination, at 0.5 µM
compound,measurement,setting,value
CN1CCc2c(c3ccccc3n2Cc2ccc(C(=O)NO)cc2)C1,inhibition,[1]; at 0.5 µM,-13.1% (inactive)
same,inhibition,[1]; [20],-12% and -15.8%
same,inhibition,[1]; [21],-23.4% and -23.9%
same,inhibition,[1]; [22],-0.081% and -53.5%
same,inhibition,[2]; at 0.5 µM,21.5% (inactive) and -46.3% (inactive)
same,inhibition,[2]; [23],-14.9% and -43.1%
same,inhibition,[2]; [24],34.9% and -68.1%
same,inhibition,[3]; at 0.5 µM,-1.98% (inactive) and 0.91% (inactive)
same,inhibition,[3]; [25],-6.31% and -10.4%
same,inhibition,[3]; [26],1.42% and 11.7%
same,inhibition,[4]; at 0.5 µM,1.69% (inactive) and 0.65% (inactive)
same,inhibition,[4]; [27],-1.11% and -13.8%
same,inhibition,[4]; [28],3.47% and 1.13%
same,inhibition,[5]; at 0.5 µM,-14.9% (inactive) and -18.4% (inactive)
same,inhibition,[5]; [21],-17.1% and -16.5%
same,inhibition,[5]; [22],-17.1% and 0.035%
same,inhibition,[6]; [29],19.3% and 22.8%
same,inhibition,[6]; at 0.5 µM,-0.05% (inactive) and 2.69% (inactive)
same,inhibition,[6]; [30],23.3% and 11.9%
same,inhibition,[7]; at 0.5 µM,-0.01% (inactive) and -0.33% (inactive)
same,inhibition,[7]; [31],5.22% and 4.02%
same,inhibition,[7]; [32],-7.05% and -4.68%
same,inhibition,[8]; at 0.5 µM,17% (inactive) and -23.2% (inactive)
same,inhibition,[8]; [33],-9.72% and -7.89%
same,inhibition,[8]; [34],29.2% and -33%
same,inhibition,"[8]; single agent, at 0.05 µM",-10.6% and -2.77%
same,inhibition,"[8]; single agent, at 5 µM",6.01% and -28.9%
C[C@H]1[C@H](C)CC[C@]2(C(=O)O)CC[C@]3(C)C(=CC[C@@H]4[C@@]5(C)C[C@@H](O)[C@H](O)[C@@](C)(CO)[C@@H]5CC[C@]43C)[C@H]12,luciferase signal,[9],36 AU (inactive)
CN(C)CC(C)(C)CNc1nn2c(-c3ccccc3)nnc2cc1C1CCC1,liver cell % of control,[10],58.5% and 89.5% and 101%
same,parasite % of control,[10],54.4% (inactive) and 60.7% (inactive) and 52.9% (inactive)
CO[C@H]1/C=C/O[C@@]2(C)Oc3c(C)c(O)c4c(O)c(c5c(nc6cc(C)ccn65)c4c3C2=O)NC(=O)/C(C)=C\C=C\[C@H](C)[C@H](O)[C@@H](C)[C@@H](O)[C@@H](C)[C@H](OC(C)=O)[C@@H]1C,remaining NAD,[11],10 nM (inactive)
same,luciferase signal,[9],32 AU (inactive)
OCCn1cc(-c2cnc3nnn(Cc4ccc5ncccc5c4)c3n2)cn1,liver cell % of control,[10],97.5% and 96.9% and 96.4%
same,parasite % of control,[10],74.3% (inactive) and 94.9% (inactive) and 55.7% (inactive)
O=C(O)CCCc1c[nH]c2ccccc12,z-score,[12],1.11 (inactive)
Cc1cccc(-c2[nH]c(C(C)(C)C)nc2-c2ccc3c(c2)OCO3)n1,parasite load remaining,[13],33.2% (inactive)
same,viability,[13],61.8%
Cc1cccc(-c2[nH]c(C(C)(C)C)nc2-c2ccc3nccnc3c2)n1,inhibition,[14],-3% (inactive)
same,fluorescence ratio (interference),[15],1 (inactive)
same,outcome,[16],inactive
same,z-score,[12],-1.01 (inactive)
O=c1c(O)c(-c2cc(O)c(O)c(O)c2)oc2cc(O)cc(O)c12,period change,[17],-0.075 h (inactive)
same,survival,[18],2.42 (inactive)
same,parasite load remaining,[13],81.9% (inactive) and 74.4% (inactive)
same,viability,[13],106% and 74.8%
same,inhibition,[14],8% (inactive)
same,fluorescence ratio (interference),[15],1 (inactive)
same,outcome,[16],inactive
same,z-score,[12],-1.22 (inactive)
O=C(c1cc(Cc2n[nH]c(=O)c3ccccc23)ccc1F)N1CCN(C(=O)C2CC2)CC1,inhibition,[1]; at 0.5 µM,0.5% (inactive) and -18.6% (inactive)
same,inhibition,[1]; [20],4.09% and -28.6%
same,inhibition,[1]; [21],-5.89% and -28.2%
same,inhibition,[1]; [22],10.2% and -13.4%
same,inhibition,[2]; at 0.5 µM,-22.2% (inactive) and -52% (inactive)
same,inhibition,[2]; [23],-38.6% and -22.3%
same,inhibition,[2]; [24],8.08% and -53.7%
same,inhibition,[3]; at 0.5 µM,0.63% (inactive) and 3.05% (inactive)
same,inhibition,[3]; [25],-2.67% and 1.02%
same,inhibition,[3]; [26],5.32% and 12.9%
same,inhibition,[4]; at 0.5 µM,3.95% (inactive) and -1.88% (inactive)
same,inhibition,[4]; [27],-15.9% and -18%
same,inhibition,[4]; [28],-0.831% and -12.7%
same,inhibition,[5]; at 0.5 µM,-13.1% (inactive) and -23.1% (inactive)
same,inhibition,[5]; [21],-6.19% and -20.5%
same,inhibition,[5]; [22],-14.1% and -19.5%
same,inhibition,[6]; [29],15.2% and -17.7%
same,inhibition,[6]; at 0.5 µM,3.2% (inactive) and -8.35% (inactive)
same,inhibition,[6]; [30],8.98% and -4%
same,inhibition,[7]; at 0.5 µM,4.09% (inactive) and -6.96% (inactive)
same,inhibition,[7]; [31],0.597% and -11.9%
same,inhibition,[7]; [32],7.1% and 3.7%
same,inhibition,[8]; at 0.5 µM,11% (inactive) and 18.2% (inactive)
same,inhibition,[8]; [33],2.64% and 8.45%
same,inhibition,[8]; [34],15.2% and 23.1%
same,inhibition,"[8]; single agent, at 0.05 µM",8.77% and 29.2%
same,inhibition,"[8]; single agent, at 5 µM",44.7% and 52.9%
Cc1ccc2c(c1)C(=O)[C@]1(O)CCN(c3ccccc3)C1=N2,fold fluorescence,[19],7.57 [at 171 µM] (inactive)
CCC(=O)N1CCN(c2ccc(-n3c(=O)ccc4cnc5ccc(-c6cnc7ccccc7c6)cc5c43)cc2C(F)(F)F)CC1,liver cell % of control,[10],56.3% and 62.9% and 78.1%
CC#CCn1c(N2CCC[C@@H](N)C2)nc2c1c(=O)n(Cc1nc(C)c3ccccc3n1)c(=O)n2C,remaining NAD,[11],10 nM (inactive)
